AmpC inh no det: blocks E. coli AmpC beta-lactamase in absence of detergent | P00811 | AmpC nitrocefin hydrolysis, absorbance 480 nm, no detergent | Potency, µM (top dose mostly 28.7 µM), for inactives: at the highest dose activity change, negative = inhibition | hit rate 1.8% among 71,000; also: % of control where 0% means no effect
Target sequence (P00811 whole entry, looked up): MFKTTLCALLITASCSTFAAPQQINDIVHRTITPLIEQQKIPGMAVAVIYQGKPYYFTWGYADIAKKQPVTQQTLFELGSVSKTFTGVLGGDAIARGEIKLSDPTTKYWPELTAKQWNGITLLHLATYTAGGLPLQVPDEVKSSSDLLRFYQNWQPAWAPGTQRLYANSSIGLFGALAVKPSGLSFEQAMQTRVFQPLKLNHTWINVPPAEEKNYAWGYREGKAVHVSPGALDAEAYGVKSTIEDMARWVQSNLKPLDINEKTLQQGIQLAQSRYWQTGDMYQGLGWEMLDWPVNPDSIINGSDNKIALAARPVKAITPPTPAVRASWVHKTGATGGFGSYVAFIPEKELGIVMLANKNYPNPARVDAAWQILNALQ
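Enzyme, pH 7.0 phosphate. Compound titrations were pre-incubated with AmpC for 15 min at room temperature before nitrocefin (stock 800 uM) addition; product formation was recorded at 480 nm every 20 s for 4 min.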
LT uptake inh: blocks cellular internalization of anthrax lethal toxin; Cells, anthrax lethal toxin internalization, FRET ratio (460/530); Potency, µM (top dose mostly 40 µM), without a hit: top-dose activity change, negative = inhibition, most hits filed as inhibitors; hit rate 0.67% among 70,000; also: % is scaled to controls: 0 for no effect and ±100 for the full control effect; nearly all actives have a fitted effect of over 50% in size
Prx2 Sm inh: inhibitors of Schistosoma mansoni peroxiredoxin 2; S. mansoni Prx2 activity coupled to TGR/GSH (TGR is thioredoxin glutathione reductase), NADPH fluorescence loss, qHTS; Potency, µM; hit rate 0.07% among 65,000; AID 448
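Enzyme mix: 100 uM NADPH, 25 nM TGR, 700 uM GSH, 50 nM Prx2 in 100 mM phosphate pH 7.4, 10 mM EDTA, 0.01% Tween-20. 15 min RT with compound; NADPH/GSH added, H2O2 starts reaction; NADPH fluorescence read 8 min.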
AmpC det inh: AmpC beta-lactamase inhibition, detergent assay; Potency, µM (series often up to 28.7 µM), inactives show top-dose activity change, negative = inhibition; P00811; purified AmpC, nitrocefin hydrolysis with detergent; hit rate 0.09% among 71,000; active = well fitted curve in the direction sought with a large enough effect; inconclusive = small, poorly fitted or top-dose-only effect; also: % is scaled to controls: 0 for no effect and ±100 for the full control effect
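E. coli AmpC (5.3 nM) in 20 mM phosphate pH 7.0 with 0.01% Triton X-100, preincubated 15 min RT with compound; nitrocefin (2 uL of 800 uM stock) hydrolysis followed by 480 nm absorbance every 20 s over 4 min.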
Active calls of the source: *; ? = inconclusive; · = no result shown; [ ] = another dose, or the depositor's remark. In the library only some 2.4% were active in any assay of this set; here they are far more common. Unless noted, calls follow the shape of the full dose curve. Potency is read from the fitted curve at half-maximal effect.

SMILES | AmpC inh no det | LT uptake inh | Prx2 Sm inh | AmpC det inh
c1ccc(C2=Nn3c(nnc3-c3cc(-c4ccccc4)n[nH]3)SC2)cc1 | 38.0% | 12.6µM* | >57 | 3.1%
CCN(CC)CCOc1c(Br)ccc2c1sc1nc3n(c(=O)c12)CCC3 | 24.3% | 7.94µM* | · | -1.6%
CC(C)CN1CC[C@@]2(CCCN(S(=O)(=O)c3ccccc3)C2)C1 | 33.5% | ? | >57 | -1.6%
O=S(=O)(c1ccc(S(=O)(=O)N2CCN3CCCC3C2)cc1)N1CCCC1 (centres undefined) | 15.7% | 4.6% | >57 | 2.9%
O=C(CSc1nnc(Cc2ccccc2)o1)N1CCCc2ccccc21 | 28.0% | 3.9% | >57 | 12.1%
O=C(NCCCN1CCOCC1)c1ccc(CS(=O)(=O)c2c(Cl)cccc2Cl)o1 | 3.16µM*[single pt active] | -11.8% | >57 | 17.7%
COC(=O)[C@@H]1C[C@H]1[C@@H](NC(=O)OCc1ccccc1)c1ccccc1 | 21.3% | 8.8% | >57 | -1.7%
O=C1OC2(c3cc(Br)c(O)c(Br)c3Oc3c2cc(Br)c(O)c3Br)c2c(Cl)c(Cl)c(Cl)c(Cl)c21 | -21.1% | ? | · | 2.4%
CNCCCCOc1ccccc1Cc1ccccc1 | 54.6% | 31.6µM* | >57 | 1.9%
CCOC(=O)C1CCCN(C(=O)Cn2nc(Cc3cccnc3)c3ccccc3c2=O)C1 (centres undefined) | 3.16µM*[single pt active] | 2.0% | >57 | 12.1%
COc1ccccc1C(=O)n1nc(-c2cccnc2)nc1N | 3.98µM*[single pt active] | 27.9% | >57 | 12.9%
COc1ccc(-c2cc3ccccc3n2CC(O)CN2CCOCC2)cc1 (centres undefined) | 144.4% | -3.3% | >57 | 10.4%
Cc1ccc(S(=O)(=O)Oc2cc(S(=O)(=O)O)cc3cc(S(=O)(=O)O)cc(N)c23)cc1 | -5.1%[5.75 µM] | -13.1%[8 µM] | >57 | -7.9%[5.75 µM]
CC(=O)Nc1nc(-c2ccc(Br)s2)cs1 | 12.6µM* | -2.2% | >57 | 12.5%
Cc1ccccc1OCc1nc(-c2ccc(NC(=O)c3ccc4c(c3)OCO4)cc2)no1 | 12.6µM* | -8.0% | >57 | -1.6%
COc1ccc(OCc2nnc3n2N=C(c2ccc(Br)cc2)CS3)cc1 | 3.98µM*[single pt active] | ? | >57 | 11.9%
Cc1ccccc1-c1nc(NC2CCNCC2)c2ccccc2n1 | -1.5% | 1.6% | >57 | 10.3%
CSc1nc(N)c(C#N)c(-c2ccc(Cl)cc2)c1C#N | ? | ? | >57 | -4.3%
O=C(NCCN1CCOCC1)c1ccc(CS(=O)(=O)c2ccc(Br)cc2)o1 | 30.8% | -2.7% | >57 | -0.9%
CCC/C=C(\CCC)C(NS(=O)(=O)c1ccc(C(F)(F)F)cc1)c1ccc(C(=O)OC)cc1 (centres undefined) | 12.6µM* | -6.3% | >57 | 9.6%
COc1ccc(C(=O)N2CCC3(CCN(C)CC3)CC2)cc1 | 110.0% | ? | >57 | 0.2%
CCCCN(CCCC)CCn1cnc2c([nH]c3ccc(OC)cc32)c1=O | 3.98µM*[single pt active] | -14.3% | >57 | 12.6%
O=C(CSc1nnc(CNc2ccccc2)o1)N1CCc2ccccc21 | 15.8µM*[single pt active] | 0.9% | >57 | -0.4%
COc1ccc(Oc2ncc3nc(-c4ccc(F)cc4)c(=O)n(CCC#N)c3n2)cc1 | 13.9% | -28.2% | >57 | 0.8%
Cc1ccc(S(=O)(=O)Nc2cccc(-c3cn4ccsc4n3)c2)cc1 | 6.31µM* | ? | >57 | -1.0%
SMILES | AmpC inh no det | LT uptake inh | Prx2 Sm inh | AmpC det inh
CCOC(=O)C1=C(C)N=c2s/c(=C/c3ccco3)c(=O)n2C1c1cccc(OC)c1 (centres undefined) | 7.94µM* | ? | >57 | 5.7%
CN(C)S(=O)(=O)c1ccc(-c2ccccc2)cc1 | -3.9% | 7.94µM* | · | 7.8%
O=c1oc2ccccc2n1CCc1ccccc1 | -11.1% | -4.3% | >57 | -1.7%
O=S(=O)(c1cccc2c(I)cccc12)N1CCCNCC1 | 41.7% | 3.16µM* | >25.6 | -2.6%
COc1ccc(CNC(=O)Nc2cccs2)cc1OC | -6.9% | -21.3% | >57 | -3.7%
O=C1C(Cl)=C(Cl)C(=O)C(Cl)=C1Cl | 12.6µM* | ? | · | -24.2%
Cc1c(C(=O)Nc2ccc3c(c2)OCCO3)sc2nc(-c3ccccc3)cn12 | 55.1% | 10µM* | >57 | -7.5%
COc1ccccc1OCCCCNC(C)(C)C | -8.5% | -16.5% | >57 | 7.1%
Cc1ccc(Cl)cc1 | -0.6% | -1.7% | · | 13.6%
CC1=C(C(=O)N(C)C)C(c2ccc(Cl)c(Cl)c2)NC(=O)N1 (centres undefined) | 7.6% | ? | >57 | -4.5%
COc1ccc(C2C(C(C)=O)=C(C)Nc3ncnn32)cc1OC (centres undefined) | -4.8% | ? | >57 | 0.2%
O=C(CCl)c1ccc(Cl)cc1Cl | -3.1% | 5.01µM* | · | 11.7%
CC(C)(C)OC(=O)N1CCC(C(N)=O)CC1 | 3.98µM*[single pt active] | -13.2% | >57 | 12.2%
O=S(=O)(c1ccc(F)cc1)N1CCC(N2CCCC2)CC1 | 3.98µM*[single pt active] | ? | >57 | 8.8%
COCCn1c(=O)c(-c2ccccc2)nc2cnc(N(C)C)nc21 | 78.5% | ? | >57 | 0.8%
O=C1C(SCCO)=C(SCCO)C(=O)c2ccccc21 | 10.5% | 3.98µM* | >57 | 9.9%
CCN1CCN(C(=O)C2CC(c3ccc(F)cc3)=NO2)CC1 (centres undefined) | 3.98µM*[single pt active] | -7.1% | >57 | 13.4%
COc1cccc(CNC(=O)Nc2cccs2)c1 | 12.6µM* | ? | >57 | -1.1%
O=c1oc2ccccc2n1Cc1ccccc1Cl | 3.98µM* | ? | >57 | 14.3%
O=C1CCCC=C1[C@@H](O)CCOC(c1ccccc1)(c1ccccc1)c1ccccc1 | · | 8.2%[8 µM] | · | ·
O=C(N/N=C1/C[C@@H](O)[C@@H](O)[C@@H]2[C@@H]3C(=O)N(c4cccc(Oc5ccccc5)c4)C(=O)[C@H]3CC[C@H]12)OCc1ccccc1 | · | -9.9%[8 µM] | · | ·
CCCCOc1ccc(-c2c(C#N)c(N)nc(SCC(N)=O)c2C#N)cc1 | 20µM*[single pt active] | ? | >57 | 6.3%
S=C(Nc1ccccc1)Nc1ccccc1C#Cc1ccccc1 | 5.01µM* | ? | >11.4 | -0.3%
Cn1c(NC(=O)c2cccc(Cn3cc(Cl)cn3)c2)nc2ccccc21 | -4.1% | 9.4% | >57 | -1.9%
O=C(CSc1nnc(Cc2csc(Nc3cccc(Cl)c3)n2)o1)N1CCc2ccccc21 | 12.6µM* | -26.2% | >57 | 0.6%
SMILES | AmpC inh no det | LT uptake inh | Prx2 Sm inh | AmpC det inh
N#CCCS(=O)(=O)c1nnnn1-c1ccccc1 | 0.5% | 10µM* | ? | -7.2%
C=C(C)C(=O)OCCCCCC | -6.2% | -5.2% | · | 6.6%
CC(=O)N[C@H](Cc1ccc(O)cc1)C(=O)O | 13.9%[5.75 µM] | -8.8%[8 µM] | >57 | 0.1%[5.75 µM]
COc1ccc(C(c2c(O)ccc3ccccc23)N2CCOCC2)c(OC)c1 (centres undefined) | 77.1% | 6.31µM* | >57 | 11.7%
CN1CCc2c(cc(O)c(O)c2Cl)[C@H](c2cccc(Cl)c2)C1 | 3.3% | 1.3% | >57 | -2.2%
CCC/C=C(\CCC)C(NS(=O)(=O)c1ccccc1)c1ccc(C(F)(F)F)cc1 (centres undefined) | 12.6µM*[single pt active] | ? | >57 | 1.7%
N[C@@H](Cc1cc(-c2ccc(Cl)cc2Cl)cc(CP(=O)(O)O)c1O)C(=O)O | ? | ? | >57 | 15.8µM*
Cc1ccc(-c2nnc3n2N=C(c2ccccc2)CS3)cc1 | 8.3% | -18.0% | >57 | 13.2%
O=C(NC[C@H]1CCCCN1)c1cc(OCC(F)(F)F)ccc1OCC(F)(F)F | 18.3% | ? | >57 | -1.5%

Screening results (PubChem)
